# PubChem BioAssay (EPA / NIEHS)
# Inconclusive results are not listed. Calls of active or inactive are those of the source. How the source made its calls: active means hit-call score of the fitted dose curve at least 0.9, where 1 is the maximum; inconclusive means response in the unintended direction; inactive means score below 0.9.
# Assay: ACEA_ER_AUC_viability: ACEA Biosciences xCELLigence Real-Time Cell Analysis on Estrogen Receptor Agonism for Viability (AID 2283782);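 further: continuous compound exposure with impedance area under curve over 80 h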
# Experimental: ACEA_ER is a cell-based, single-readout assay that uses T47D, a human breast cell line, with measurements taken at 80 hours after chemical dosing in a 96-well plate, although TO2 (mc0.srcf) used a 384-well plate. Differences in plate size can be ignored given data normalization.ACEA_ER_AUC_viability is one of two assay component(s) measured or calculated from the ACEA_ER assay. It is designed to make measurements of real-time cell-growth kinetics, a form of growth reporter, as detected with electrical impedance signals by Real-Time Cell Electrode Sensor (RT-CES) technology.Data from the assay component ACEA_ER_AUC_viability was analyzed in the positive analysis fitting direction relative to DMSO as the negative control and baseline of activity. Using a type of growth reporter, loss-of-signal activity can be used to understand changes in the viability. Furthermore, this assay endpoint can be referred to as a secondary readout, because this assay has produced multiple assay endpoints where this one serves a viability function. To generalize the intended target to other relatable targets, this assay endpoint is annotated to the cell cycle intended target family, where the subfamily is cytotoxicity.
# The xCELLigence system Multi-E-Plate stations were used to measure the time-dependent response to chemicals. Each compound was tested in an eight-point, 1:4 serial dilution series starting at a maximum final concentration of 100 uM. A maximum starting concentration of 0.5% DMSO was present in the 100 uM chemical samples and was diluted along with the test article dilution series. The screen was performed in biological duplicate using two separate, 96-well, E-Plates 96 for each dilution series (n = 2). Positive controls (MG132 and E2) and a negative control (assay media) were tested in quadruplicate on each testing plate. Then, 0.5% and 0.125% DMSO were tested in duplicates in each plate to serve as solvent controls for the 2 highest concentrations of testing compounds: 100 uM and 25 uM. Reference compounds were tested with 8 concentrations with 1:5 serial dilutions. All screening was carried out by ACEA Biosciences, Inc. (San Diego, CA). T-47D cells purchased from ATCC were maintained in RPMI1640 media supplemented with 10% characterized fetal bovine serum (FBS). Before screening, T-47D cells were preconditioned in assay medium: phenol red-free RPMI1640 supplemented with 10% charcoal-stripped FBS. Cells were then detached and seeded in E-Plates 96 in assay medium. After overnight monitoring of growth once every hour, compounds were added to […] cells and remained in the medium until the end of the experiment. Cellular responses were then recorded once every 5 min for the first 5 h, and once every hour for an additional 100 h.
Structure (SMILES),AC50,outcome
CCCCCCCCSCCO,70.5 µM (active),–
COC(=O)c1ccc([N+](=O)[O-])cc1,80.2 µM (active),–
CC(=O)c1c(C)c([N+](=O)[O-])c(C(C)(C)C)c([N+](=O)[O-])c1C,–,inactive
OC[C@H]1O[C@@H]2O[C@H]3[C@H](O)[C@@H](O)[C@@H](O[C@H]4[C@H](O)[C@@H](O)[C@@H](O[C@H]5[C@H](O)[C@@H](O)[C@@H](O[C@H]6[C@H](O)[C@@H](O)[C@@H](O[C@H]7[C@H](O)[C@@H](O)[C@@H](O[C@H]8[C@H](O)[C@@H](O)[C@@H](O[C@H]9[C@H](O)[C@@H](O)[C@@H](O[C@H]1[C@H](O)[C@H]2O)O[C@@H]9CO)O[C@@H]8CO)O[C@@H]7CO)O[C@@H]6CO)O[C@@H]5CO)O[C@@H]4CO)O[C@@H]3CO,–,inactive
N#Cc1cscn1,–,inactive
C=C(C)C(=O)OCCOC1CC2CC1C1C=CCC21 (stereo not given),48.6 µM (active),–
COc1ccccc1[N+](=O)[O-],–,inactive
CCCCOCC,–,inactive
C[C@H]1C[C@@H](O)CC(C)(C)C1,50 µM (active),–
CC=Cc1ccc(OC)c(OC)c1,–,inactive
Nc1ccc(NCCO)c([N+](=O)[O-])c1,–,inactive
CCCCCCCCCCCCN1CCCCCC1=O,31.3 µM (active),–
COC(=O)c1ccc(C)cc1C1=NC(C)(C(C)C)C(=O)N1 (stereo not given) (tested in a mixture with another compound),–,inactive
CC(=O)NCCO,–,inactive
O=[N+]([O-])c1ccc(O)cc1C(F)(F)F,86.6 µM (active),–
Cc1occc(=O)c1OC(=O)C(C)C,–,inactive
COC(CC(C)CCCC(C)(C)O)OC (stereo not given),–,inactive
CCCN(CCC)S(=O)(=O)c1ccc(C(=O)O)cc1,–,inactive
CCCCN(CCCC)C(=O)N(CCCC)CCCC,80.4 µM (active),–
COCCOC(=O)c1ccccc1C(=O)OCCOC,–,inactive

Structure (SMILES),AC50,outcome
CCCCOC(=O)CCCCCCCC(=O)OCCCC,–,inactive
COC(C)(C)CCCC(C)CC=O (stereo not given),50 µM (active),–
CC1(C)C2=CCCC(C)(C)[C@]23CC[C@H]1C3,78.4 µM (active),–
CCCCCCC(CO)CCCC (stereo not given),76.9 µM (active),–
O=C1NC2NC(=O)NC2N1 (stereo not given),–,inactive
CCOC(=O)CC(C)O (stereo not given),–,inactive
CC/C=C\CC/C=C/CO,50 µM (active),–
CC1CC(O)CC(C)(C)C1 (stereo not given),–,inactive
CCCC(=O)c1ccccc1,–,inactive
CCCC[P+](CCCC)(CCCC)CCCC,91.7 µM (active),–
C=C[Si]1(C)O[Si](C)(C=C)O[Si](C)(C=C)O[Si](C)(C=C)O1 (stereo not given),88 µM (active),–
CCOc1ccc(N=Nc2ccc(C=Cc3ccc(N=Nc4ccc(OCC)cc4)cc3S(=O)(=O)O)c(S(=O)(=O)O)c2)cc1,–,inactive
Cc1cc(C)nc(NS(=O)(=O)c2ccc(N)cc2)n1,–,inactive
CCCCC1CCC(O)CC1 (stereo not given),–,inactive
CCCCCCCCCCCCCCCC(=O)OC/C=C(C)/C=C/C=C(C)/C=C/C1=C(C)CCCC1(C)C,40 µM (active),–
CCCC[O][Al]([O]CCCC)[O]CCCC,59.3 µM (active),–
CC/C=C\CCOC(=O)CC,–,inactive
CCCC(=O)OC(C)(C)Cc1ccccc1,–,inactive
COc1ccc(COC(C)=O)cc1,–,inactive
CC(C)=CCCC(C)CCOC=O (stereo not given),50 µM (active),–
